# Assay outcomes as filed in PubChem BioAssay.
# This is a sample that favours compounds with a hit; in the whole collection about 11% have one here.
# hNpr1 antagonist = human Npr1 receptor antagonism. AID 1347048. 1.6% of 76,000 active. Potency, µM (doses to about 46.3 µM), for inactives: at the highest dose activity change, negative = inhibition, most hits filed as inhibitors. P16066. HEK293 hNpr1 GloSensor cGMP, ANP-stimulated luminescence; calls by dose curve; note: nearly all actives have a fitted effect of over 60% in size
# Target sequence (P16066 whole entry, looked up): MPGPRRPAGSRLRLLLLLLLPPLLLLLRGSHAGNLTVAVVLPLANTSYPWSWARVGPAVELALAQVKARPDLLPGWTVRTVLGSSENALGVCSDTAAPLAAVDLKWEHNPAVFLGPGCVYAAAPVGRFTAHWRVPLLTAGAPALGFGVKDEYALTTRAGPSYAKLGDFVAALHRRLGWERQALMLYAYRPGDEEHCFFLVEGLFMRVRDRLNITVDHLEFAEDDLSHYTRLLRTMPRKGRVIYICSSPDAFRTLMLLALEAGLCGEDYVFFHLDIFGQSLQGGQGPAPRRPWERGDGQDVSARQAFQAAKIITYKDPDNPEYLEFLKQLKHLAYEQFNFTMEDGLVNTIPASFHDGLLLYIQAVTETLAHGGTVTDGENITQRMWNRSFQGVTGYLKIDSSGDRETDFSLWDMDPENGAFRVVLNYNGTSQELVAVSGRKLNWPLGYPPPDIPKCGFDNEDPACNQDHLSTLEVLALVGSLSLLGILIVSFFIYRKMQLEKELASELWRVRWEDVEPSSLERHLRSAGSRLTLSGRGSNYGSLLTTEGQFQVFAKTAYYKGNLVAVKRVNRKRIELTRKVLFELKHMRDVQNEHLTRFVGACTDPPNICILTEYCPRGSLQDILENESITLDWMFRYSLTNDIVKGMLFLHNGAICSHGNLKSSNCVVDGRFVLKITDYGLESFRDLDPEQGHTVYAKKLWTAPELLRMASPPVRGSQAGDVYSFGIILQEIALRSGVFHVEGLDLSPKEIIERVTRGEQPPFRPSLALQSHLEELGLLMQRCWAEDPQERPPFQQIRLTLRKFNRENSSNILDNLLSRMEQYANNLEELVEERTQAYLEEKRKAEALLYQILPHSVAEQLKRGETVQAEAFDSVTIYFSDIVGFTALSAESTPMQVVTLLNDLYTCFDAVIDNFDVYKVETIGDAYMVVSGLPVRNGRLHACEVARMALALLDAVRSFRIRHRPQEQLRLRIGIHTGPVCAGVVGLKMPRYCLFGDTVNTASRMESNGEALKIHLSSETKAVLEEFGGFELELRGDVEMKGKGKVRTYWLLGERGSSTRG
#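 HEK293 cells stably expressing human Npr1 and cGMP GloSensor pGS-40F, loaded 2 h with 2% GloSensor reagent, given compound 30 min at room temperature. Luminescence read before and 20 min after 0.1 nM hNppA.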
# Luciferase inh = Photinus pyralis luciferase inhibition; purified P. pyralis luciferase, luminescence, biochemical; Potency, µM (top dose mostly 115 µM), usual class: inhibitors; 2.5% of 76,000 active; AID 1347043; note: nearly all actives have a fitted effect of over 65% in size
#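 Inhibitors were tested against purified firefly luciferase in a biochemical, low-substrate format (both substrates at 10uM) and luminescence measured with a CCD imager.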
# HEK293 tox = cytotoxic compounds in HEK 293 cells; 6.6% of 94,000 active; HEK 293 viability, ATP luminescence (CellTiter-Glo), 48-72 h; Potency, µM (series often up to 115 µM), inactives show top-dose activity change, negative = cytotoxicity, hits mostly inhibitors; note: nearly all actives have a fitted effect of over 60% in size
#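 CellTiter-Glo luminescence (cellular ATP) was read after 48 or 72 hr of compound exposure at 37 degree Celsius. Cells were HEK 293 plated at 250 cells/well.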
# 3T3 cytotox = NIH 3T3 cell cytotoxicity; Potency, µM (top dose mostly 96.7 µM), for the others: top-dose activity change, negative = cytotoxicity, hits mostly inhibitors; 4.3% of 94,000 active; NIH 3T3 viability, CellTiter-Glo ATP luminescence, 48-72 h; note: nearly all actives have a fitted effect of over 55% in size
#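 Luminescent ATP readout (CellTiter-Glo, 10 min RT) after 48 or 72 hr compound exposure of NIH 3T3 cells seeded at 400 cells/well in 1536-well format; quantitative HTS.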
# The depositor's hits bear a star; i = inactive; ? = inconclusive; . = not tested or not shown; ! = not active in a repeat; [ ] = dose if it differs, or a comment. Unless noted, calls come from the whole dose curve; as a rule, active = well fitted curve in the direction sought with a large enough effect; inconclusive = small, poorly fitted or top-dose-only effect, or another doubt; inactive = no such curve, though single readings can be large; an effect the other way counts as inactive or inconclusive. % is set by controls: 0 for no effect and ±100 for the full control effect; potency is the fitted concentration of half-maximal effect.
SMILES,hNpr1 antagonist,Luciferase inh,HEK293 tox,3T3 cytotox
O=S(=O)(c1ccc(F)cc1)N1CCCC(Cc2noc(-c3ccncc3)n2)C1 (stereo not drawn),-23%,i,?,?
COc1ccccc1CN1CC[C@H](c2nc3ccc(C(F)(F)F)cc3[nH]2)C1,1%[70.6 µM],i,32µM*,28µM*
CC(=O)Nc1ccc(CNC[C@H]2COCc3nc4c(C)cccc4n32)cc1,?,i,?,-16%[138 µM]
O=C(c1nc(-c2ccc(Cl)cc2Cl)c2ccccn12)N1CCN(c2ncccn2)CC1,.,.,40µM*,?
O=C(c1ccc(C(F)(F)F)cc1)N1CCN(C(=O)c2nc3cccnc3n(CCc3ccccc3)c2=O)CC1,.,.,45µM*,?
CN1CCN(c2ccc(-c3n[nH]c4c3CC(=O)N(CC3CC3)C4)cc2)CC1,0%[70.6 µM],i,-23%[172 µM],?
Cc1ccc2nc(NC(=O)Cn3nc4c(cc3=O)CCCCC4)sc2c1,2%,35µM*,?,-17%
COC(=O)[C@@H]1Cc2c([nH]c3ccccc23)[C@H]2C[C@@H](NCCCn3ccnc3)C[C@@H](c3ccc(Cl)c(F)c3)N21,0%,i,28µM*,25µM*
O=c1[nH]c(C2CCCN(Cc3cccs3)C2)nc2ccc(F)cc12 (stereo not drawn),-3%,i,?,?
Cc1cnc(CC2CCN(C(=O)C3CCC3)C2)n1Cc1ccccc1 (stereo not drawn),-2%,i,-4%,-14%
COc1ccc(-c2cc(N3CCCC(NC(=O)Cc4ccc(OC)c(OC)c4)C3)n[nH]2)cc1 (stereo not drawn),?,?,35µM*,?
Cc1nn(-c2cccc(Br)c2)c(C)c1[C@@H]1C=C[C@@H](NCc2cccc(C#N)c2)C1,-20%,40µM*,?,?
COc1ccc(Cc2nnc3ccc(C(=O)NCCc4ccc(Cl)cc4)cn23)cc1,.,.,89µM*,?
Cc1ccc(C2NC(=O)N(CC(=O)Nc3c(C)cccc3Cl)C3=C2C(=O)OC3)cc1 (stereo not drawn),0%,i,14%,0%
COc1ccc(-c2noc(-c3cccn3CC(=O)N3CCN(c4ccccc4OC)CC3)n2)cc1F,-15%,?,?,?
COc1cc(-c2cc(C)c3cccc(OC)c3n2)cc2c1OCCN(C(=O)CCN)C2,0%,i,?,89µM*
CC(C)C[C@@H]1N[C@H](C(=O)NCc2ccco2)Cc2c[nH]c3cccc1c23,4%[70.6 µM],i,35µM*,100µM*
O=C(NC1CCCCC1)N1CCC(c2nc(C3CCOCC3)no2)CC1,12%,i,-8%,-14%
COc1cccc(CN2CCCn3nc(C)c(-c4ccccc4[S+](C)(=O)[O-])c32)c1,-15%[70.6 µM],i,?,?
O=C(NCc1ccccc1F)C1CCN(C(=O)c2ncn3c2COC(c2ccc(Cl)cc2)C3)CC1 (stereo not drawn),0%,?,-2%,-10%
FC(F)(F)c1ccc(N2C3CCC2CN(Cc2cccc(-c4cccs4)c2)C3)cc1,.,.,-16%,?
COc1ccc(CN2C[C@@H]3C(C(=O)Nc4ccccc4)=NO[C@@H]3C2)cc1OC,-10%[70.6 µM],i,?,?
CC(=O)N1CCC(N2C(=O)c3c(c(C)nn3-c3ccccc3)C2C)CC1 (stereo not drawn),.,.,4%,?
CCOc1ccccc1C(=O)NC1CCCN(c2cc(-c3ccc(F)cc3)[nH]n2)C1 (stereo not drawn),-19%,i,40µM*,32µM*
O=C(Nc1cccc(F)c1)N1CCc2c(c3ccccc3n2CC2CC2)C1,-16%,i,45µM*,25µM*
SMILES,hNpr1 antagonist,Luciferase inh,HEK293 tox,3T3 cytotox
Cc1cc(=O)n(CC(=O)Nc2cccc(C#N)c2)c(N2CCc3ccccc3C2)n1,-5%,i,?,?
COCCOCc1nc(C2CCN(C(=O)c3ccccc3OC)CC2)no1,.,.,-15%,-17%
NC(=O)Cc1c[nH]c2ncc(-c3ccccc3F)cc12,-13%[70.6 µM],i,-28%[230 µM],?
COCCCN1CCC(CNc2ncncn2)C1 (stereo not drawn),5%,i,0%,2%
N#CC1CCN(C(=O)c2nc(-c3ccccc3)c3ccccn23)CC1,-3%[70.6 µM],i,?,?
O=C(Nc1ccc(F)cc1F)c1cc(-c2ccc[nH]2)n[nH]1,2%,14µM*,?,-24%
CC(C)NC(=O)Cn1nc2c(cc1=O)CCCCC2,-1%,i,8%,i
O=C(CN1C(=O)C(Oc2ccc(F)cc2)C12CCCCC2)NCC1CC1 (stereo not drawn),.,.,?,-21%
COc1cc(CC(=O)N2Cc3[nH]cnc3CC2C(=O)O)cc(OC)c1OC (stereo not drawn),1%,i,-25%,2%
CNC(=O)c1ccc(CC2CCN(C(C)=O)CC2)cc1,6%,i,-26%,-27%
Cn1c2c(c3cc(F)ccc31)CN(C(=O)Nc1ccc(F)c(Cl)c1)CC2,?,?,32µM*,13µM*
CN(c1ccccc1)c1cc(=O)c2ccnc(N3CCOCC3)c2o1,2%[70.6 µM],i,?,28µM*
COc1ccc(-c2nnc(C[C@@H]3C[C@@H](C(C)C)[C@H](CNCc4ccncc4)C=C3C)o2)cc1,?,i,25µM*,?
Cc1ccc(C(=O)NC2CCN(c3cnn(CC4CC4)c(=O)c3)CC2)cc1C,2%,i,-27%,-3%
COC(=O)[C@@H]1Cc2c([nH]c3ccccc23)[C@H]2C[C@H](NCc3cccs3)C[C@@H](c3ccc(F)cc3)N21,1%,i,28µM*,22µM*
CN(C)Cc1cc(C[C@@H]2C[C@H](N(Cc3ccco3)Cc3ccco3)C2(C)C)no1,-4%[70.6 µM],i,71µM*,79µM*
CCC(CC)C(=O)NC[C@@H]1C=C(C)[C@H](Cc2nc3c(C)cccc3[nH]2)C[C@H]1C(C)C,-14%[70.6 µM],i,45µM*,?
Cc1ccc(-c2cccc(CN3CCCC(c4nc5ccc(C)cc5c(=O)[nH]4)C3)c2)c(C)c1 (stereo not drawn),-2%,i,35µM*!,?
COC1C(=O)N(c2cccc(F)c2)C12CCN(C(=O)Nc1ccccc1)CC2 (stereo not drawn),1%,i,-27%,?
O=C(c1ncccc1F)N1C[C@@H](COCC2CC2)[C@H](c2ccncc2)C1,2%,i,1%,-3%
Cc1ccc(-c2cc(N3CCCN(C(=O)c4ccccc4C)CC3)n[nH]2)cc1C,?,i,32µM*,40µM*
CN1CCC2(C1)CN(Cc1ccccc1)c1ccc(C(=O)NCc3cccs3)cc12 (stereo not drawn),0%[70.6 µM],i,45µM*,28µM*
CC(C)NC(=O)c1cc(-c2cccc(C(F)(F)F)c2)c2nncn2n1,.,.,-4%,-6%
CCCc1nc(NCc2c(F)ccc(OC)c2F)c2cnn(C)c2n1,?,i,?,?
